“And” between values parts separate entries of the source, which are not always exact repeats. Equal values may be shown once. Results filed as inconclusive are left out. The source made the active and inactive calls. Unless noted, calls come from the whole dose curve; as a rule, active = well fitted curve in the direction sought with a large enough effect; inconclusive = small, poorly fitted or top-dose-only effect, or another doubt; inactive = no such curve, though single readings can be large; an effect the other way counts as inactive or inconclusive.
Tests used:
[1] = qHTS assay for small molecule agonists of the antioxidant response element (ARE) signaling pathway measured by Nrf2-dependant transcriptional activity (AID 720636; active = well fitted curve in the direction sought with a large enough effect in the repeat runs; an effect the other way counts as inactive or inconclusive; note: % of control where 0% means no effect)
How it was run: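 ARE-luc HepG2 cells carrying an Nrf2-responsive luciferase reporter were plated in medium with 1% dialyzed FBS, left 6 hr at 37 C to attach, then exposed to compound for 16 hr. Luciferase luminescence was read after ONE-Glo addition.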

[2] = qHTS assay for small molecule antagonists of the retinoid-related orphan receptor gamma (ROR-gamma) signaling pathway - cell viability counter screen (AID 720652; active = well fitted curve in the direction sought with a large enough effect in the repeat runs; an effect the other way counts as inactive or inconclusive;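 note: CHO reporter cells with doxycycline-induced ROR-gamma expression; series mostly up to about 92 µM; compound exposure lasted 16 hr before ATP read; % is set by controls: 0 for no effect and ±100 for the full control effect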)
How it was run: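 Steps: seed CHO cells bearing TET-inducible ROR and ROR response element-luciferase; rest 5 hr at 37 C; add compound, then doxycycline; incubate 16 hr; add CellTiter-Glo and read luminescence as ATP-based viability.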

[3] = qHTS assay for small molecule agonists of the antioxidant response element (ARE) signaling pathway measured by Nrf2-dependant transcriptional activity - cell viability counter screen (AID 720653; active = well fitted curve in the direction sought with a large enough effect in the repeat runs; an effect the other way counts as inactive or inconclusive; note: % is set by controls: 0 for no effect and ±100 for the full control effect); conditions: ARE-bla HepG2 viability, CellTiter-Glo ATP luminescence, 16 h; hits give low values
How it was run: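 ARE-bla HepG2 cells (2,000/well) rested 5 hrs at 37C/5% CO2, then exposed to compounds in DMSO for 16 hrs. Viability was read in the same wells as intracellular ATP by luminescence, 30 min at room temperature after reagent addition.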

[4] = qHTS Assay for Identifying Gametocytocidal Compounds (AID 743244);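 note: % is set by controls: 0 for no effect and ±100 for the full control effect; actives lower the fluorescent signal which means gametocytes are killed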; conditions: P. falciparum 3D7 stage III-V gametocytes, alamarBlue, 72 h; max response: hits give low values
How it was run: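 P. falciparum 3D7 stage III–V gametocytes (20,000 cells/well) were exposed to compounds for 72 h at 37 °C, 5% CO2. AlamarBlue was then added for 24 h; decreased resorufin fluorescence (Ex 525/Em 598 nm) indicated loss of viability.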

[5] = qHTS assay for cell viability of HEK293 cells (AID 743288); conditions: ATP luminescence (CellTiter-Glo), 18 h, hits give low values; note: % is set by controls: 0 for no effect and ±100 for the full control effect; nearly all actives have a fitted effect of over 50% in size
How it was run: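 ATP luminescence (CellTiter-Glo) reports metabolically competent cell number after parental HEK293 cells, 2,000/well, were treated with DMSO-dissolved compounds for 18 h at 37 C; reagent incubation 30 min, room temperature.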

[6] = qHTS assay for cell viability of the p53RE-bla HCT-116 cell line (AID 743292); note: % is set by controls: 0 for no effect and ±100 for the full control effect; nearly all actives have a fitted effect of over 55% in size
How it was run: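 CellSensor p53RE-bla HCT-116 cells, 4,000/well, preincubated 5 h at 37 C, then exposed to compounds in DMSO for 16 h at 37 C. Viability read as CellTiter-Glo luminescence (intracellular ATP) after 30 min at room temperature.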

[7] = qHTS assay for measurement of the activity of small molecule inhibitors on Zika virus induced Caspase-3 activity in human iPSC derived neural progenitor cells (hNPCs) (AID 1224857); note: % of control where 0% means no effect; nearly all actives have a fitted effect of over 65% in size
How it was run: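 hNPCs seeded 350 cells/well, cultured 16–20 h; compounds added 1 h before ZIKV (2 FFU/cell), 37 C 6 h. Caspase-Glo 3/7 luminescence after 30 min RT; % inhibition from induction scaled to uninfected (0%) and infected (100%) wells.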

[8] = qHTS for compounds that reverse cellular toxicity of Amyloid beta (A-beta) peptide in yeast: LOPAC Validation Assay (AID 720559);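 note: plate controls were DMSO for no effect and equimolar ferric chloride plus clioquinol rescue for full effect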
How it was run: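 OD600 growth readout after 48 hr at 30 C; A-beta-toxic yeast plus pinned compounds in medium. Normalization: DMSO = negative, equimolar FeCl3 + clioquinol = positive.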

[9] = qHTS for Activators of Parkin Expression: LOPAC Validation Assay (NLuc Reporter) (AID 720572;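 note: 0% = DMSO and 100% = positive control compound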)
How it was run: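 Cells harboring the Parkin-promoter coincidence reporter were treated for 24 h at seven concentrations. NLuc output was measured sequentially after the FLuc channel and scaled between DMSO and positive control values.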

[10] = qHTS for Activators of Parkin Expression: LOPAC Validation Assay (FLuc Reporter) (AID 720573;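 note: 0% = DMSO and 100% = positive control compounds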)
How it was run: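 FLuc luminescence read-out from a neuronal line expressing a Parkin-promoter-driven coincidence reporter. Cells treated 24 h at 37 C, 5% CO2 with compounds at 7 concentrations; signal increase normalized to DMSO and positive control.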

[11] = biological target: T1, Hexokinase-4 (Homo sapiens) + Glucokinase regulatory protein (Homo sapiens) (UniProt P35557+Q14397); test: qHTS assay for inhibitors of recombinant human GCK-GKRP interaction: Diaphorase-coupled assay (AID 743205)
T1 sequence (P35557 whole entry, looked up): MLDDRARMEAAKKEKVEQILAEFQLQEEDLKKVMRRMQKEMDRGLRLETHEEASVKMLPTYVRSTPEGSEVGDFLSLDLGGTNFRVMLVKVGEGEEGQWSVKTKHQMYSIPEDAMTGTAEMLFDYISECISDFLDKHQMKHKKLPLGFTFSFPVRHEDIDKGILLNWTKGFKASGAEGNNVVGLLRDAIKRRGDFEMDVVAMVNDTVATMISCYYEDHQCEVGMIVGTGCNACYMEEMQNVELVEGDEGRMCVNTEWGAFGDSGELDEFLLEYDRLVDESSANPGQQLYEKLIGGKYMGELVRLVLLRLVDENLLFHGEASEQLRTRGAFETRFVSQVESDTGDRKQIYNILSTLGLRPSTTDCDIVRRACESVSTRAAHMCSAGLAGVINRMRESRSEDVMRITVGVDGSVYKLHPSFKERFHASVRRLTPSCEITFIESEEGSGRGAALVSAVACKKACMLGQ
T1 sequence (Q14397 whole entry, looked up): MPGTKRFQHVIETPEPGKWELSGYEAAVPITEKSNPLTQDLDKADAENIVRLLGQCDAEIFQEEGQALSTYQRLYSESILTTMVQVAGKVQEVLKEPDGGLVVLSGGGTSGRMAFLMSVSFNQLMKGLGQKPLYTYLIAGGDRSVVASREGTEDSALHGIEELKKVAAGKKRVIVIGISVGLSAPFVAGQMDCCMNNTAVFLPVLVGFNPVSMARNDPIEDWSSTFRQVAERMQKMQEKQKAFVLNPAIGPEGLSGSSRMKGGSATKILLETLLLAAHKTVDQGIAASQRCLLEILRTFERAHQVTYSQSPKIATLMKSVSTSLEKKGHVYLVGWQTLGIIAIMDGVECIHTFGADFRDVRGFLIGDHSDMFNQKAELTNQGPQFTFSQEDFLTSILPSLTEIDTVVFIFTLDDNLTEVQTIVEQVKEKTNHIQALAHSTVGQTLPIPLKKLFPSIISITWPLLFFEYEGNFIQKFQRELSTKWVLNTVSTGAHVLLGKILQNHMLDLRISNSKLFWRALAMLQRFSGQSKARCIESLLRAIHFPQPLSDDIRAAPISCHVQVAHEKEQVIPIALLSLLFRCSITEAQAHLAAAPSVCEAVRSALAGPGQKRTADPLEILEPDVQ
How it was run: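 Resorufin fluorescence (525/590 nm), read each minute over 30 min, reports GCK activity coupled via G6PDH and diaphorase. Reaction: 10 nM GST-GCK, 10 nM FLAG-GKRP, 5 mM glucose, 0.4 mM ATP, 0.15 mM NADP+, 0.1 mM resazurin.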

[12] = biological target: T1, Hexokinase-4 (Homo sapiens) + Glucokinase regulatory protein (Homo sapiens); test: qHTS assay for inhibitors of recombinant human GCK-GKRP interaction: ADP-Glo assay (AID 743206);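 note: plate controls were DMSO plus enzyme for no effect and no enzyme for full effect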
How it was run: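 Pin-transferred compounds meet a 15 nM GST-GCK/15 nM FLAG-GKRP/2 uM S6P mix (dispense concentrations). ATP is then added to 0.4 mM final with 5 mM glucose, and the reaction runs 60 min at room temperature. ADP is quantified luminescently.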

[13] = biological target: T1, Hexokinase-4 (Homo sapiens) + Glucokinase regulatory protein (Homo sapiens); test: qHTS assay for inhibitors of recombinant human GCK-GKRP interaction: HTRF assay (AID 743207);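 note: 0% = DMSO with GCK present and -100% = DMSO wells lacking GCK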
How it was run: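 HTRF read-out (ex 320 nm; 615/665 nm emission) after 60 min RT equilibration of 5 nM GST-GCK, 5 nM FLAG-GKRP, 2 uM S6P, compound and anti-FLAG/anti-GST detection antibodies; signal normalized between DMSO wells with and without GCK.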

CCOc1ccc(NC(C)=O)cc1
inactive: outcome [1] | outcome [2] | max response [3] 3.98% and -0.784% | max response [4] 18.5% | max response [5] -2.1% and -6.16% | outcome [6] | Potency [7]

CCCCCCCC/C=C\CCCCCCCCN
inactive: outcome [1] | max response [3] 3.81% | max response [4] -6.53% | max response [5] -0.943% | outcome [6] | Potency [7]

CC(C)(C)CC(C)(C)c1ccc(O)c(-n2nc3ccccc3n2)c1
inactive: outcome [1] | max response [3] 4.4% | max response [4] -5.06% | max response [5] -13.9% | Potency [7]

CCOC(=O)[C@H](CCc1ccccc1)N[C@@H](C)C(=O)N1[C@H](C(=O)O)C[C@H]2CCCC[C@@H]21
inactive: outcome [8] | outcome [9] | outcome [10] | outcome [11] | outcome [12] | outcome [13] | max response [4] -0.763% and -2.8% and 30% | Potency [7]

CCCCCCCCCCCCCCC[C@H](O)[C@@H](N)CO
inactive: Potency [7]

CCCCCCCCOc1ccc(C(=O)c2ccccc2)c(O)c1
inactive: outcome [1] | max response [3] -12.5% | max response [4] -5.25% | max response [5] -9.08% | outcome [6] | Potency [7]

CCCCOC(=O)CC(CC(=O)OCCCC)(OC(C)=O)C(=O)OCCCC
inactive: outcome [1] | max response [3] -1.72% | max response [4] 2.63% | max response [5] -16.9% | outcome [6] | Potency [7]

C/C=C/c1ccc(O)c(OC)c1
inactive: outcome [1] | outcome [2] | max response [3] -8.93% and -1.72% | max response [4] 26.3% | max response [5] -4.69% and 11.4% | outcome [6] | Potency [7]

O=C(O)CCC(=O)Nc1ccc(S(=O)(=O)Nc2nccs2)cc1
inactive: Potency [7]

CC(C)NCC(O)c1ccc2ccccc2c1 (stereo not given)
inactive: Potency [7]

CN(CCCN1c2ccccc2CCc2ccccc21)CC(=O)c1ccc(Cl)cc1
inactive: Potency [7]

OC[C@H]1O[C@@H]2O[C@H]3[C@H](O)[C@@H](O)[C@@H](O[C@H]4[C@H](O)[C@@H](O)[C@@H](O[C@H]5[C@H](O)[C@@H](O)[C@@H](O[C@H]6[C@H](O)[C@@H](O)[C@@H](O[C@H]7[C@H](O)[C@@H](O)[C@@H](O[C@H]8[C@H](O)[C@@H](O)[C@@H](O[C@H]1[C@H](O)[C@H]2O)O[C@@H]8CO)O[C@@H]7CO)O[C@@H]6CO)O[C@@H]5CO)O[C@@H]4CO)O[C@@H]3CO
inactive: outcome [1] | outcome [2] | max response [3] -6.08% | max response [4] 2.64% | max response [5] -3.67% | outcome [6] | Potency [7]

O=[N+]([O-])c1ccc(/C=N\O)o1
inactive: Potency [7]

CCCN(CCC)S(=O)(=O)c1ccc(C(=O)O)cc1
inactive: outcome [1] | outcome [2] | max response [3] 9.27% and -1.08% | max response [4] 12.9% | max response [5] 7.44% and -5.93% | outcome [6] | Potency [7]

CCN(CC)CCNc1ccc(CO)c2sc3ccccc3c(=O)c12
inactive: Potency [7]

CCCN(CCc1cccs1)[C@H]1CCc2c(O)cccc2C1
inactive: Potency [7]

Clc1cccc(C(c2ccc3nc[nH]c3c2)n2ccnc2)c1 (stereo not given)
inactive: Potency [7]

C=C[C@H]1CN2CC[C@H]1C[C@@H]2[C@@H](O)c1ccnc2ccc(OC)cc12
inactive: outcome [1] | outcome [2] | max response [3] 21.8% | max response [5] -3.56% | outcome [6] | Potency [7]

NC(=O)c1ccccc1O
inactive: outcome [1] | outcome [2] | max response [3] -0.33% | max response [4] -5.71% | max response [5] -5% | outcome [6] | Potency [7]

NC(N)=NCc1cccc(I)c1
inactive: outcome [8] | outcome [9] | outcome [10] | outcome [11] | outcome [12] | outcome [13] | max response [4] 10% and 7.9% | Potency [7]

CN=C(N)NCCC[C@H](N)C(=O)O
inactive: outcome [8] | outcome [9] | outcome [10] | outcome [11] | outcome [12] | outcome [13] | max response [4] -7.79% and 5.96% and -18.7% | Potency [7]

CC1(C)OC[C@@H]2O[C@@]3(C(=O)O)OC(C)(C)O[C@H]3[C@@H]2O1
inactive: outcome [1] | max response [3] -0.898% | max response [4] -4.16% | max response [5] -6.28% | outcome [6] | Potency [7]

CCN(CC)CCNC(=O)COc1ccc(OC)cc1
inactive: Potency [7]

CCCCC(CC)COC(=O)c1ccc(N(C)C)cc1 (stereo not given)
inactive: outcome [1] | outcome [2] | max response [3] 0.308% and -6.35% | max response [4] 3.36% | max response [5] 4.36% and -3.29% | outcome [6] | Potency [7]
